Results filed as inconclusive are left out. Activity calls are given as the source filed them. Calls come from the whole dose curve; as a rule, active = well fitted inhibition curve with a large enough effect; inconclusive = small, poorly fitted or top-dose-only effect; inactive = flat fitted curve, though single readings scatter.
assay: Identification of antibody-drug conjugate (ADC) payloads which are substrates of ATP-binding cassette drug efflux transporters: ABCB1-HEK293-pcDNA cell line; conditions: HEK293 empty-vector (pcDNA) control viability, CellTiter-Glo, 48 h
Text: Antibody-drug conjugates (ADCs) feature an antibody recognizing a specific protein joined to a potent toxic payload. Numerous antibody-drug conjugates have received FDA approval; however, clinical resistance arises. Resistance mechanisms include decreased expression or mutation of the antibody target, impaired payload release, or increased expression of ATP-binding cassette (ABC) efflux transporters associated with multidrug resistance. We therefore sought to characterize the interaction of ABC multidrug transporters with ADC payloads. We performed a high-throughput screen with 27 common ADC payloads using cells lines expressing ABC transporters P-glycoprotein (P-gp, encoded by ABCB1) or ABCG2 (encoded by ABCG2). Confirmatory assays were also performed using cells transfected to express P-gp, ABCG2, or MRP1 (encoded by ABCC1). Several commonly used ADC payloads were substrates of P-gp, including calicheamicin gamma1, monomethyl auristatin E, DM1, and DM4. All the pyrrolobenzodiazepines tested - SJG136, SGD-1882, SG2057, and SG3199 - were substrates of P-gp, ABCG2, and MRP1. […] These findings highlight the risk of transporter-mediated resistance with certain ADC payloads and underscore the importance of selecting payloads that evade ABC transporter recognition in future ADC development.
HEK-293 cells were transfected with empty vector (pcDNA) or vector containing the human ABCB1 (MDR-19), ABCG2 (R-5), or ABCC1 gene (MRP1) and were maintained in EMEM with 2 mg/mL G418 added to maintain transporter expression. The HeLa derivative KB-3-1 and the P-gp overexpressing KB-8-5-11 subline were maintained in DMEM; KB-8-5-11 additionally received 100 ng/mL colchicine. H460 parental cells were obtained from the Division of Cancer Treatment and Diagnosis Tumor Repository, National Cancer Institute at Frederick, MD and were cultured in RPMI. The ABCG2 expressing subline H460 MX20 was generated by selecting H460 cells in 20 nM mitoxantrone. Media in all cases was supplemented with 10% FBS and 1% penicillin-streptomycin. We explored 27 common ADC payloads, in two orthogonal, paired cell line sets-a drug selected and transfected set for each transporter--to identify substrates of the ABC transporters P-gp and ABCG2. Compounds were sourced from Levena Biopharma (San Diego, CA), Selleck Chem (Houston, TX), ChemieTek (Indianapolis, IN), or Microsource Discovery Systems (Gaylordsville, CT). Screening was performed as previously described. Briefly, cells were plated at a density of 500 cells/well in 1536 well plates with compounds added using a 1536-head pin tool (Kalypsys, San Diego CA). Cells were incubated with cytotoxic drugs and processed with CellTiter Glo reagent (Promega, Madison, WI) to determine viability after 48 hours. […]

SMILES | Potency
COc1cccc2c1C(=O)c1c(O)c3c(c(O)c1C2=O)C[C@@](O)(C(=O)CO)CC3OC1CC(N2CCOC(OC)C2)C(O)C(C)O1 (some centres undefined) | 1.7 nM (active)
CC[C@@]1(O)C(=O)OCc2c1cc1n(c2=O)Cc2cc3ccccc3nc2-1 | 11.8 nM (active)
CC[C@H](C)[C@H](NC(=O)[C@H]1CCCCN1C)C(=O)N(C)[C@H](C[C@@H](OC(C)=O)c1nc(C(=O)N[C@@H](Cc2ccccc2)C[C@H](C)C(=O)O)cs1)C(C)C | 1.3 nM (active)
COc1cc2cc(C(=O)N3C[C@@H](CCl)c4c3cc(O)c3ccccc43)[nH]c2c(OC)c1OC | 1.5 nM (active)
